Measured values as given in PubChem BioAssay (NCI).
This is part of a sample that, as a whole, favours compounds with a hit. Of some 83,000 tested, about 20% had one in any assay.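 For each line, cells grew in 96-well plates with the test compound present at a single concentration for 48 hours.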 A number with no mark means an inactive call. Active and inactive are the calls of the source. Rule for the calls: active = growth percent below 10; inactive = the rest.

Legend:
Experiment in all cases: NCI-60 one-dose screen, 48 h (100 = growth as untreated, 0 = no growth, -100 = all killed)
Conditions in all cases: 10 µM unless noted
T-47D breast = tested on: T-47D breast
BT-549 breast = tested on: BT-549 breast
MDA-MB-435 melanoma = tested on: MDA-MB-435 melanoma
SW-620 colon = tested on: SW-620 colon
MCF7 breast = tested on: MCF7 breast
HCT-116 colon = tested on: HCT-116 colon
HCC-2998 colon = tested on: HCC-2998 colon
KM12 colon = tested on: KM12 colon

| Structure (SMILES) | growth (T-47D breast) | growth (BT-549 breast) | growth (MDA-MB-435 melanoma) | growth (SW-620 colon) | growth (MCF7 breast) | growth (HCT-116 colon) | growth (HCC-2998 colon) | growth (KM12 colon) |
| --- | --- | --- | --- | --- | --- | --- | --- | --- |
| COc1cc(-c2n[nH]nc2-c2ccccn2)cc(OC)c1OC | 87.2% | 117% | 106% | 106% | 96.2% | 104% | 105% | 102% |
| C[C@H]1C(=O)N2c3ccccc3[C@@]3(O)C[C@@H](n4cnc5ccccc5c4=O)C(=O)N1[C@@H]23 | 99.1% | 103% | 109% | 107% | 98.9% | 93.8% | 98.5% | 113% |
| COc1cc(NC(C)CCCN)c2nc(C)ccc2c1Oc1ccc(F)cc1 (stereo not given) | 87.4% | 70.5% | 104% | 67% | 62.1% | 33.9% | 21.6% | 78.9% |
| Cc1cc(Cl)ccc1Nc1nc(C(F)(F)F)ccc1C(=O)N/N=C/c1ccc(Cl)cc1 | -0.161% (active) | -7.4% (active) | 37.1% | 9.53% (active) | 2.27% (active) | -38.8% (active) | -13.3% (active) | 6.03% (active) |
| COc1cnc2c(c1)C(=O)c1c-2n(CCCN2CCCC2)c(=O)c2cc(F)ccc12 | -4.54% (active) | -6.57% (active) | 16% | -33.2% (active) | 3.93% (active) | -77.3% (active) | 16.9% | -12.6% (active) |
| C=CCN(/C=C/CN(CC=C)CC=C)CC=C | 101% | 100% | 105% | 102% | 97% | 102% | 110% | 105% |
| O=C1OC(Oc2ccccc2)(c2ccccc2)c2ccccc21 (stereo not given) | 100% | 102% | 102% | 106% | 117% | 102% | 104% | 93.3% |
| COc1ccc2c(c1)CC/C(=C\c1ccc(OCC(=O)Nc3nc4ccccc4s3)cc1)C2=O | 88.3% | 83.6% | 100% | 93.9% | 98.4% | 89.1% | 87.6% | 108% |
| N/C(=N\C(N)=N\c1nc2ccccc2s1)c1ccnc(Cl)c1 | 60.8% | 38% | -34.9% (active) | 16.8% | 31.5% | 31.7% | 62.7% | 32% |
| CCCn1c(N)c(C(=O)CNc2ccc(I)cc2)c(=O)[nH]c1=O | 94.9% | 61.4% | 51.1% | 35.3% | 57.1% | 32.3% | 74.2% | 43.7% |
| COc1cc(/C(Cl)=C/C=C/C(=O)c2c(C)[n+]([O-])c3ccc(Cl)cc3[n+]2[O-])cc(OC)c1OC | 22.3% | 36.5% | 6.9% (active) | 1.65% (active) | 0.61% (active) | 2.9% (active) | 83.2% | 33% |
| COC(=O)[C@H](Cc1cnc[nH]1)NC(=O)[C@@H](NC(=O)Nc1cc(C(F)(F)F)cc(C(F)(F)F)c1)C(C)C | -63.5% [100 µM] (active) | -90.7% [100 µM] (active) | -91.1% [100 µM] (active) | -48.2% [100 µM] (active) | -53.1% [100 µM] (active) | -89.5% [100 µM] (active) | -82.2% [100 µM] (active) | -94.6% [100 µM] (active) |
| COc1ccc(C2=NN(C=O)C(c3cccc(Nc4ccnc5cc(Cl)ccc45)c3)C2)cc1 (stereo not given) | 25.1% | 1.59% (active) | 11.7% | 24.8% | 15.7% | 12% | 57.8% | 27.4% |
| CCSc1ncc(Br)c(Sc2nc(N)nc3nc[nH]c23)n1 | 29.9% | 65.3% | 37.7% | 91.4% | 47% | 36.8% | 41.4% | 79% |
| COc1cc(/C=C/C(=O)C(C(=O)/C=C/c2ccc(OC(=O)CCNc3nnc(C)s3)c(OC)c2)C(=O)CCNc2nnc(C)s2)ccc1OC(=O)CCNc1nnc(C)s1 | 41.4% | -44% (active) | -27.5% (active) | -19.5% (active) | 8.2% (active) | -31.6% (active) | -46.7% (active) | -39.2% (active) |
| O=C(N/N=C/c1cccc(O)c1O)c1ccccc1 | 15.5% | 31.3% | 28.8% | 33.5% | 3.07% (active) | 9.39% (active) | 8.51% (active) | 25.9% |
| CC(=O)Nc1c(Cl)cc2c(c1Cl)Cc1ccccc1-2 | 89.5% | 98.8% | 122% | 103% | 91.1% | 99.1% | 107% | 97.2% |
| CC(C)Cn1cnc2c(NCn3nc(-c4cc(Cl)cc(Cl)c4Cl)n(/N=C/c4ccc(Cl)cc4)c3=S)nc3ccccc3c21 | 71.3% | 92.3% | 110% | 98.5% | 97.2% | 66.1% | 80.6% | 96.6% |
| N#Cc1c(NC(=O)c2ccco2)[n+]([O-])c2cc(Cl)c(Cl)cc2[n+]1[O-] | 112% | 94.4% | 126% | 119% | 87.8% | 105% | 109% | 131% |
| COC(=O)[C@H]1[C@H]2C[C@@H]3c4[nH]c5cc(OC)ccc5c4CCN3C[C@H]2C[C@@H](OC(=O)/C=C/c2cc(OC)c(OC)c(OC)c2)[C@@H]1OC | 45% | 67.8% | 7.45% (active) | 61.3% | 29.1% | -28% (active) | 105% | 40.5% |
| O=C(O)CNC(=O)C1(N2C(=O)c3ccccc3C2=O)CCCC1 | 102% | 101% | 96.3% | 110% | 92% | 103% | 104% | 118% |
| COc1cccc(/C=C2\Cc3ccccc3C2=O)c1 | 100% | 103% | 96.7% | 104% | 58.8% | 96.3% | 105% | 95.2% |
| COC(=O)[C@H](CCCCNC(=O)OCc1ccccc1)NC(=O)[C@@H](NC(=O)Nc1cc(C(F)(F)F)cc(C(F)(F)F)c1)C(C)C | -57.6% [100 µM] (active) | 47.1% [100 µM] | -86% [100 µM] (active) | -14.6% [100 µM] (active) | -18.2% [100 µM] (active) | -86.6% [100 µM] (active) | -43.4% [100 µM] (active) | 7.99% [100 µM] (active) |
| COc1ccc(CNC(=O)c2c(C)n([O-])c3cc(F)c(F)cc3[n+]2=O)cc1 | 67.8% | 80.3% | 106% | 71.1% | 55.9% | 97.8% | -73.5% (active) | 96.1% |
| O=C(/C=C/c1cccc(O)c1)c1cccc(-n2cc(-c3ccccc3)[nH]c2=O)c1 | 21.1% | 7.56% (active) | 33.8% | -32.1% (active) | 6.52% (active) | -67.7% (active) | -44.2% (active) | -73.3% (active) |
| CCOc1cc(CCNS(=O)(=O)c2ccc(C)cc2)c(C(C)=O)cc1OCC | 66% [100 µM] | 73.4% [100 µM] | 99.4% [100 µM] | 92.9% [100 µM] | 94.9% [100 µM] | 77.6% [100 µM] | 95.5% [100 µM] | 67.2% [100 µM] |
| COc1ccc(-c2ccc(O)c(C(=O)/C=C/c3cc(OC)c(OC)c(OC)c3)c2)cc1 | 67% | 90.4% | 64.6% | 88.6% | 64.2% | 68.8% | 100% | 79.9% |
| CCOC(=O)c1cc2oc(/C=C/c3cc(=O)c4cc(Cl)ccc4o3)cc2[nH]1 | 68.4% | 53.5% | 88.2% | 82.5% | 40.2% | 81.2% | 98.1% | 62.8% |
| CC(C)=CCCC(C)c1ccc(C)c2c1OCN(CC1CCNCC1)C2 (stereo not given) | -94.4% (active) | 55.8% | 14.7% | 28% | 36.6% | -37.2% (active) | -82.1% (active) | 38.4% |
| COc1cnc2c(c1)C(=O)c1c-2n(CCCn2ccnc2)c(=O)c2cc(F)ccc12 | -9.74% (active) | -11.2% (active) | -60.3% (active) | -45.2% (active) | 0.795% (active) | -49.9% (active) | 4.65% (active) | 0.0466% (active) |
